Type in all cases: functional
Assay [1] deals with Solute carrier family 2, facilitated glucose transporter member 1 (Homo sapiens) (UniProt P11166). Description: ST_JUDE_LEISH: Cytotoxicity at 2uM final concentration against transgenic Leishmania Mexicana promastigotes LmGLUT1 that are glucose transport deficient and complemented with the human glucose transporter GLUT1. Activity is measured by DNA content using SYBR green in vitro.

Assay [2] has as its target Hexose transporter 1 (Plasmodium falciparum) (UniProt O97467). Kind of assay: ST_JUDE_LEISH: Cytotoxicity at 2uM final concentration against transgenic Leishmania Mexicana promastigotes LmPfHT that are glucose transport deficient and complemented with the Plasmodium falciparum hexose transporter. Activity is measured by DNA content using SYBR green in vitro.
For assay [3], the target named is Glucose transporter (Leishmania mexicana) (UniProt O61059). Kind of assay: ST_JUDE_LEISH: Cytotoxicity at 2uM final concentration against transgenic Leishmania Mexicana promastigotes LmGT2 that are glucose transport deficient and complemented with the L. Mexicana glucose transporter 2. Activity is measured by DNA content using SYBR green in vitro.

Sequence of Solute carrier family 2, facilitated glucose transporter member 1 (Homo sapiens) (P11166 whole entry): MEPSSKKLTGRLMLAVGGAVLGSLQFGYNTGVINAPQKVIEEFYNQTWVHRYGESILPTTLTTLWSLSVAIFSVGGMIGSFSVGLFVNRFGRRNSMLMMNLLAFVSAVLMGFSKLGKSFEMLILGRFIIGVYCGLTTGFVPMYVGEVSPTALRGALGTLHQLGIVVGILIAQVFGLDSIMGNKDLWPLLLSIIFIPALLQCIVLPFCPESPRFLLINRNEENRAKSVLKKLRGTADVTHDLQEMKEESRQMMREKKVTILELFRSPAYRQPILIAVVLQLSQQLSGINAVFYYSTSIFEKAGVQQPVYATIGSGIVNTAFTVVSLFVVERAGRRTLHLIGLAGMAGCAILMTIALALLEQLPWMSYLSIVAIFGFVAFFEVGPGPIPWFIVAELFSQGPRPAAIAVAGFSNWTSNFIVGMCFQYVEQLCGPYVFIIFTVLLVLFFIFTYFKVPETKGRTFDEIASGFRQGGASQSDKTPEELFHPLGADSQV

Regarding `COc1ccc(-c2ccc(CN(C)C3CCC(NC(=O)c4cc5ccccc5[nH]4)CC3)cc2)cn1` (stereo not drawn), the results for the inhibition in assay [1], in assay [2] and in assay [3] were -1.44%, -1.14% and -1.54%, respectively.

For `COc1ccc2nccc(NC(=O)C3CCC(NCc4cnc(SC)c([N+](=O)[O-])c4)CC3)c2n1` (stereo not drawn), the inhibition was determined as 10.5% in assay [1], 10.3% in assay [2] and 20.7% in assay [3].

In the case of `CC(=O)N1CCN(c2ccc(NC(=O)c3oc(-c4ccccc4)nc3C(F)(F)F)cn2)CC1`, the inhibition in assay [1] amounted to 1.92%; in assay [2] it was 1.42%; in assay [3], 1.05%.

For `CC(C)c1ccc(CN2CCC(CNC(=O)c3cc(-c4cccc(C(F)(F)F)c4)cs3)C2)cc1` (stereo not drawn), the figures for the inhibition in assay [1], in assay [2] and in assay [3] were 1.18%, 1.74% and 3.79%, respectively.

Consider `O=C(NC1CCN(Cc2ccccc2)CC1)c1cccc(-c2cc3cc(Cl)c(Cl)cc3[nH]2)c1`, for which the inhibition in assay [1] is 2.36%; in assay [2], -1.61%; in assay [3], -0.91%.

Regarding `Cn1c(Cc2ccccc2)nnc1Sc1ccc(C#N)c([N+](=O)[O-])c1`, the inhibition was 3.85% in assay [1], 1.84% in assay [2] and -3.07% in assay [3].

Regarding `CCOc1ccc(-c2nc(NC(=O)Cc3cccc(OC)c3)sc2C)cc1`, the inhibition was 5.17% in assay [1], 7.92% in assay [2] and -0.61% in assay [3].

For the compound `Cc1ccc(Nc2ccnc3cc(-c4nccs4)ccc23)cc1C(O)c1ccccc1` (stereo not drawn), the inhibition in assay [1] came out at 3.59%; in assay [2], 2.96%; in assay [3], 3.72%.

On to `CCC(C)(C)c1ccc(N2C(N)=NC(N)=NC2(C)C)cc1`, for which the inhibition was -2.05% in assay [1], -1.28% in assay [2] and -2.78% in assay [3].

On to `O=[N+]([O-])c1cccc(CNCC2CCN(Cc3ccc(Cl)c(Cl)c3)CC2)c1`, for which the values for the inhibition in assay [1], in assay [2] and in assay [3] were 18.2%, 9.74% and 12.9%, respectively.

For `Cc1cccc(NC(=O)c2cnc(N3CCN(c4ccncc4)CC3)c(Cl)c2)c1`, the inhibition in assay [1] came out at 23.2%; in assay [2] it was 19.8%; in assay [3], 6.53%.

In the case of `COc1ccc2c(c1)CC(C)(C)NC2CCCCCCCCC1NC(C)(C)Cc2cc(OC)ccc21` (stereo not drawn), the inhibition in assay [1] stood at 2.26%; in assay [2] it was 2.26%; in assay [3], 0.77%.

On to `Cc1cn(CC(=O)Nc2cccc(-c3cccc(-c4nc5cc(C(F)(F)F)ccc5[nH]4)c3)c2)c(=O)[nH]c1=O`, for which the inhibition in assay [1] came out at 9.16%; in assay [2], 8.95%; in assay [3] it was 4.55%.

For the compound `O=C(Nc1ccccc1)N1CCC(CN2CCOC(c3ccccc3)(c3ccccc3)C2)CC1`, the values for the inhibition in assay [1], in assay [2] and in assay [3] were 7.91%, 4.78% and 7.57%, respectively.

For `CC(C)N1CCC(N(Cc2ccc(-c3ccc(C(F)(F)F)cc3)cc2)C(=O)Cn2c(CCc3cccc(F)c3F)cc(=O)c3ccccc32)CC1`, the inhibition amounted to 0.12% in assay [1], 1.55% in assay [2] and 1.16% in assay [3].

Regarding `CCCN(CC1CC1)c1nc(C)nc2c(-c3ccccc3)cc(C)cc12`, the inhibition is 12.7% in assay [1], 16.2% in assay [2] and 10.1% in assay [3].

Source of the values: ChEMBL document CHEMBL3433997, “St. Jude Leishmania screening dataset” (2016).
